Experimental data as given in PubChem BioAssay (NCI).
About 83,000 compounds went through this panel and 20% of them were active in at least one assay; those are over-represented in the sample as a whole.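 Results are percent growth after 48 hours of single-concentration exposure. 100 means growth as in untreated cells, lower positive values show inhibition; negative values down to -100 show cell death.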 A number with no mark means an inactive call. The source made the active and inactive calls. The calls were made as follows: active = growth percent below 10; inactive = the rest.

Legend:
Experiment in all cases: NCI-60 one-dose screen, 48 h (100 = growth as untreated, 0 = no growth, -100 = all killed)
Conditions in all cases: 10 µM
DU-145 prostate = system: DU-145 prostate
MALME-3M melanoma = system: MALME-3M melanoma
MDA-MB-231 breast = system: MDA-MB-231 breast
RXF 393 renal = system: RXF 393 renal
SF-268 CNS = system: SF-268 CNS
SF-295 CNS = system: SF-295 CNS
SF-539 CNS = system: SF-539 CNS
UACC-257 melanoma = system: UACC-257 melanoma
M14 melanoma = system: M14 melanoma
K-562 leukemia = system: K-562 leukemia

Row | SMILES | growth (DU-145 prostate) | growth (MALME-3M melanoma) [%] | growth (MDA-MB-231 breast) | growth (RXF 393 renal) [%] | growth (SF-268 CNS) [%] | growth (SF-295 CNS) | growth (SF-539 CNS) | growth (UACC-257 melanoma) | growth (M14 melanoma) | growth (K-562 leukemia) [%]
1 | CC(C)COC(=O)COC(=O)OCCOCCOC(=O)OCC(=O)OCC(C)C | 95.3% | 104 | 113% | 103 | 93.5 | 115% | 80.5% | 103% |  | 
2 | COC(=O)Nc1nc2ccc(C(=O)c3cccs3)cc2[nH]1 | -1.55% (active) | 36.2 | 24% | 44.9 | 36.9 | -9.66% (active) | 10.3% | 56% | 3.53% (active) | 
3 | COc1cc([C@@H]2c3cc4c(cc3[C@H](O)[C@H]3COC(=O)[C@H]23)OCO4)cc(OC)c1OC | -23.9% (active) | 54.2 | 10.1% | 41 | 27.3 | -14.1% (active) | 5.77% (active) | 53.2% | 6.41% (active) | 
4 | CCCC(=O)c1cc(C)ccc1OC | 119% | 135 | 93.8% | 109 | 96 | 125% | 94.9% | 112% |  | 
5 | COCCCC/C(=N\OCCN)c1ccc(C(F)(F)F)cc1 | 123% | 112 | 74% | 97.4 | 102 | 90.3% | 109% | 106% | 109% | 
6 | Nc1ccc(NC(=O)c2cccc(N)c2)cc1 | 108% | 85.7 | 97.1% |  | 102 | 92.5% | 96.3% |  | 104% | 
7 | C/C=C/CC(C)C(O)C1C(=O)NC(CC)C(=O)N(C)CC(=O)N(C)C(CC(C)C)C(=O)NC(C(C)C)C(=O)N(C)C(CC(C)C)C(=O)NC(C)C(=O)NC(C)C(=O)N(C)C(CC(C)C)C(=O)N(C)C(CC(C)C)C(=O)N(C)C(C(C)C)C(=O)N1C (stereo not given) | 39% |  | -6.48% (active) |  | 38.3 | -16.7% (active) | -1.51% (active) | 1.79% (active) | 4.21% (active) | 
8 | CC(=O)C1CCCCC1 | 111% | 107 | 102% | 99.1 | 107 | 92.4% | 111% |  | 106% | 
9 | O=C(O)CCCc1ccccc1 | 119% | 118 | 117% | 113 | 118 | 110% | 120% | 104% | 101% | 
10 | CCOC(=O)C(C#N)Cc1ccccc1 (stereo not given) |  | 136 |  | 124 | 113 | 104% | 114% | 117% | 108% | 125
11 | O=C(CCNNC(=O)c1ccncc1)NCc1ccccc1 |  | 110 | 60.9% | 93.8 | 95.8 | 105% | 95.4% | 110% | 103% | 
12 | c1ccc(/C(=N\N=C(/c2ccccc2)c2cccs2)c2cccs2)cc1 | 105% |  |  | 108 | 97 | 95.8% | 111% | 106% | 101% | 83.6
13 | CCCCCCCCCCCCCCCCC1CC(=O)OC1=O (stereo not given) | 121% | 114 | 98.3% | 116 | 113 | 99.3% | 104% | 104% |  | 
14 | CCOC(=O)/C(C#N)=C/c1cccc(C)c1 | 107% | 96 | 110% |  | 94.1 | 97.9% | 95.1% | 104% | 97.4% | 
15 | O=[N+]([O-])c1ccc(N=Nc2ccccc2)cc1 |  | 101 | 88.9% | 107 | 89.6 | 91.3% | 98.8% | 108% | 102% | 87.2
16 | CC(C)(C)c1cc(O)c(C(C)(C)C)cc1O | 108% |  | 88.9% |  | 95.8 | 85.7% | 86.1% | 85.6% | 103% | 96.7
17 | Nc1ccccc1C(=O)Nc1ccc(Cl)cc1Cl | 106% |  | 84.4% | 83.7 | 101 |  | 94.4% | 86.5% | 94.7% | 
18 | Cc1nc2ccccc2c2nnc(SCC(=O)N(Cc3ccccc3)c3ccccc3)n12 |  |  | 92.1% |  | 94.6 | 88.2% | 99.2% | 92.8% | 119% | 85.9
19 | CC1=CC(=O)c2ccccc2C1=O | 113% |  | 98.8% |  | 119 | 109% | 104% | 104% | 107% | 
20 | O=C(CC(=O)c1ccccc1O)c1ccccc1 | 91.8% | 115 | 91.1% | 103 | 90.7 | 89.5% | 95.5% | 95.7% | 97.4% | 
21 | Cc1cc(=O)[nH]c(NN=C2CCCC2)n1 | 112% | 108 | 102% | 121 | 112 | 108% | 107% | 125% | 112% | 
